Test systems include EKVX NSCLC; SN12C renal; UO-31 renal; TK-10 renal; ACHN renal; A498 renal; CCRF-CEM leukemia; MOLT-4 leukemia; SR leukemia; CAKI-1 renal.
Common to all, as to assay: NCI-60 one-dose screen, 48 h (100 = growth as untreated, 0 = no growth, -100 = all killed)
Holding throughout (conditions): 10 µM

Compounds without any hit were thinned out: in the full panel of roughly 83,000, 20% have a hit.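 Compound tested at a single concentration for 48 hours in 96-well plates; a percent growth value below 10 was scored as active.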 Values without a mark were called inactive. Calls of active or inactive are those of the source.

For the molecule `Cc1nc2ccccc2c(N)c1-c1cc(C)c2c(C)nc3ccccc3c2n1`, the growth in the assay on EKVX NSCLC was 68.4%; in the assay on SN12C renal, 57.9%; in the assay on UO-31 renal, -95.7% (active); in the assay with TK-10 renal, 14.3%; in the assay with ACHN renal it was -92.4% (active); in the assay on A498 renal, -12.9% (active). The growth is -42.1% (active) with CCRF-CEM leukemia, -50.8% (active) in the assay with MOLT-4 leukemia and -39.5% (active) with SR leukemia.
For the molecule `CC(=O)OCc1cc(-c2nc3ccccc3[nH]c2=O)nn1-c1ccc(Cl)cc1`, the growth in the assay on EKVX NSCLC is 104%; in the assay with SN12C renal, 105%; in the assay on UO-31 renal it was 98.2%; in the assay with TK-10 renal it was 119%; in the assay on ACHN renal it was 102%; in the assay with A498 renal it was 100%. Also, the growth with CCRF-CEM leukemia is 97.9%; in the assay with MOLT-4 leukemia it was 87.6%; with SR leukemia it was 105%.
As to `CCCCOC(=O)Oc1ccc(C(=O)Oc2ccc(OCC)cc2)cc1`, the growth is 98% with EKVX NSCLC; 95.3% with SN12C renal; 85.6% in the assay on UO-31 renal; 117% in the assay on TK-10 renal; 90.2% with ACHN renal; 87.1% in the assay on CAKI-1 renal. Moreover, the growth was 8.77% (active) in the assay with CCRF-CEM leukemia, 111% with MOLT-4 leukemia and 107% in the assay with SR leukemia.
As for `CC(C)=CCc1cc(O)cc2c1OC(C=C(C)C)C1=C2C(=O)C2=C(NCCS2(=O)=O)C1=O` (stereo not drawn), the growth in the assay with EKVX NSCLC was -1.26% (active); in the assay on SN12C renal, -59% (active); in the assay on UO-31 renal, 67.3%; in the assay on TK-10 renal, 106%; in the assay on ACHN renal, 26.2%; in the assay on A498 renal, 50.2%. Also, the growth with CCRF-CEM leukemia was 1.9% (active); in the assay with MOLT-4 leukemia, -34.5% (active); in the assay on SR leukemia, 1.49% (active).
Regarding `CCN(CCCCCCN1CC(=O)N(CCCCCCN(CC)Cc2ccccc2OC)CC1=O)Cc1ccccc1OC`, the growth in the assay on EKVX NSCLC was 72.9%; in the assay on SN12C renal it was 93.9%; in the assay on UO-31 renal, 91.9%; in the assay with TK-10 renal, 87.6%; with ACHN renal, 110%; with CAKI-1 renal it was 90.3%. The growth with MOLT-4 leukemia was 42.7%; with SR leukemia, 39.3%.
Turning to `COc1cc(C(=O)N2CCN(c3ccccc3OC)CC2)c(N)cc1OCCCN1CCN(c2ccccc2OC)CC1`, the growth in the assay with EKVX NSCLC was 83.2%; in the assay with SN12C renal, 98.6%; in the assay with UO-31 renal, 62.4%; in the assay on TK-10 renal, 113%; with ACHN renal it was 88.8%; in the assay with A498 renal it was 117%. Besides, the growth is 4.33% (active) in the assay with CCRF-CEM leukemia, 53.8% with MOLT-4 leukemia and 67.7% in the assay on SR leukemia.
Take `O=c1[nH]c2ccc(Cl)cc2c2ccccc12`: the growth with EKVX NSCLC was 41.8%; in the assay on SN12C renal, 87.8%; in the assay with UO-31 renal, 20.2%; in the assay with TK-10 renal, 81%; in the assay on ACHN renal, 48.9%; with CAKI-1 renal it was 43.2%. Moreover, the results for the growth in the assay with CCRF-CEM leukemia, in the assay on MOLT-4 leukemia and in the assay on SR leukemia were 99.3%, 119% and 75.4%, respectively.
`Nc1nc(N)c2c(ccc3nccc32)[nH]1`: the growth in the assay with EKVX NSCLC is 51.6%; with SN12C renal, 94%; in the assay with UO-31 renal it was 39.3%; in the assay on TK-10 renal it was 92.1%; in the assay with ACHN renal, 42.7%; in the assay on A498 renal, 79.4%. Besides, the growth in the assay with CCRF-CEM leukemia was 27.9%; with MOLT-4 leukemia, 33.9%; with SR leukemia it was 28.5%.
Regarding `CC12O[C@H](C[C@@H](O)[C@H]1O)n1c3ccccc3c3c4c(c5c6ccccc6n2c5c31)C(=O)N(CCCN)C4=O`, the growth with EKVX NSCLC is 54.9%; with SN12C renal, 36.2%; in the assay on UO-31 renal, 57.6%; with TK-10 renal, 38.8%; in the assay with ACHN renal it was 79.4%; in the assay with A498 renal, 42.3%. The growth in the assay with CCRF-CEM leukemia is 11.2%; with MOLT-4 leukemia, -3.13% (active); in the assay on SR leukemia, 0.745% (active).
`CC12O[C@H](C[C@@H](OC(=O)c3ccccc3)[C@H]1O)n1c3ccccc3c3c4c(c5c6ccccc6n2c5c31)C(=O)NC4=O`: the growth in the assay on EKVX NSCLC is 36.4%; in the assay with SN12C renal, 33%; in the assay on UO-31 renal, -13.9% (active); with TK-10 renal, 7.3% (active); with ACHN renal, 39.4%; with A498 renal, -25.6% (active). Further, the growth with CCRF-CEM leukemia was 64%; in the assay with MOLT-4 leukemia it was 64.3%; in the assay with SR leukemia, 50.3%.
Regarding `COc1ccc(-c2cc(-c3ccc(N(C)C)cc3)c(C#N)c(N3CCCC3)n2)cc1`, the growth with EKVX NSCLC was 73.1%; with SN12C renal it was 89.2%; with UO-31 renal, 81.7%; in the assay with TK-10 renal, 85.4%; in the assay with ACHN renal it was 98.5%; in the assay with A498 renal it was 106%. Moreover, the growth in the assay on CCRF-CEM leukemia is 79.5%; in the assay on MOLT-4 leukemia it was 81.2%; in the assay with SR leukemia, 40.8%.
As to `COC(=O)C1(C)Cc2cc(OC(C)=O)c(OC(C)=O)cc2N1` (stereo not drawn), the growth was 92.2% in the assay with EKVX NSCLC; 88.8% in the assay with SN12C renal; 32.3% in the assay on UO-31 renal; 87.9% in the assay on TK-10 renal; 27.3% in the assay on ACHN renal; 92.8% in the assay on A498 renal. Further, the growth was 24.1% in the assay on CCRF-CEM leukemia, 56.6% in the assay on MOLT-4 leukemia and 1.05% (active) in the assay with SR leukemia.
In the case of `N#CC1=C(Nc2ccccc2Cl)SC(c2ccccc2O)NC1=O` (stereo not drawn), the growth is 108% in the assay on EKVX NSCLC; 102% with SN12C renal; 84.5% in the assay on UO-31 renal; 134% in the assay on TK-10 renal; 97.7% in the assay with ACHN renal; 95.2% in the assay on A498 renal. Besides, the growth is 99.9% in the assay with CCRF-CEM leukemia, 104% in the assay with MOLT-4 leukemia and 123% in the assay with SR leukemia.
As to `O=C(Nc1cccc(Cl)c1)Nc1nccs1`, the growth is 98.1% in the assay on EKVX NSCLC; 87.7% in the assay with SN12C renal; 89.9% in the assay with UO-31 renal; 109% in the assay on TK-10 renal; 98.5% with ACHN renal; 99.2% with A498 renal. Besides, the growth with CCRF-CEM leukemia is 83.2%; in the assay on MOLT-4 leukemia it was 101%.
With `Cc1cccc(NC2=C(C#N)C(=O)NC3(CCCC3)S2)c1`, the growth in the assay on EKVX NSCLC was 106%; in the assay on SN12C renal, 97.3%; in the assay with UO-31 renal it was 93.8%; with TK-10 renal it was 107%; in the assay on ACHN renal, 98.2%; in the assay with A498 renal, 96.9%. In addition, the growth is 90.2% with CCRF-CEM leukemia, 98.4% with MOLT-4 leukemia and 94.9% in the assay with SR leukemia.

Source of the values: PubChem BioAssay (NCI).
